Test results as given in the supplement of paper PMC6555819.

Tests used:
Test in all cases: PBM binding z-score (relative to random genomic background probes); higher = stronger binding; sequences stand for … in GC…GCGATTGACAGCGTAGAATGAAGG
[1] = system: FXR:RXRa (NR concentration 270 nM, RXRa partner concentration 90 nM)
In short: (§1)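 Binding buffer was PBS pH 7.4 with 2% milk, 0.02% Triton X-100, 1 mM DTT, 0.2 mg/mL BSA and 0.4 mg/ml salmon testes DNA. In it, ligand-free nuclear receptor dimers were incubated 1 h on custom Agilent 4×180K protein-binding microarrays carrying double-stranded probes. Antibodies against each partner (one per run) detected binding, and z-scores were calculated against random background probes after regression normalization of scanned fluorescence.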

[2] = system: LXRa:RXRa (NR concentration 270 nM, RXRa partner concentration 90 nM)
In short: as §1

[3] = system: LXRa homodimer (NR concentration 270 nM)
In short: as §1

[4] = system: LXRb:RXRa (NR concentration 270 nM, RXRa partner concentration 90 nM)
In short: as §1

[5] = system: LXRb homodimer (NR concentration 270 nM)
In short: as §1

[6] = system: PPARa:RXRa (NR concentration 270 nM, RXRa partner concentration 90 nM)
In short: as §1

[7] = system: PPARg:RXRa (NR concentration 180 nM, RXRa partner concentration 90 nM)
In short: as §1

[8] = system: PPARg:RXRa 270nM:90nM, anti-RXR (NR concentration 270 nM, RXRa partner concentration 90 nM)
In short: as §1

[9] = system: PPARg:RXRa 30nM:10nM, anti-RXR (NR concentration 30 nM, RXRa partner concentration 10 nM)
In short: as §1

[10] = system: PPARg:RXRa 90nM:30nM, anti-RXR (NR concentration 90 nM, RXRa partner concentration 30 nM)
In short: as §1

[11] = system: PPARg:RXRa DBDmut IVT, anti-RXR (DBD mutation: RXRa K156A/R161A, NR concentration 270 nM, RXRa partner concentration 90 nM)
In short: as §1

[12] = system: PPARg:RXRa IVT, anti-PPARg (NR concentration 270 nM, RXRa partner concentration 90 nM)
In short: as §1

[13] = system: PPARg DBDmut:RXRa IVT, anti-PPARg (DBD mutation: PPARg1 K132A/R137A, NR concentration 270 nM, RXRa partner concentration 90 nM)
In short: as §1

[14] = system: PPARg DBDmut IVT, anti-PPARg (DBD mutation: PPARg1 K132A/R137A, NR concentration 270 nM)
In short: as §1

[15] = system: PPARg homodimer (NR concentration 180 nM)
In short: as §1

[16] = system: PXR:RXRa (NR concentration 270 nM, RXRa partner concentration 90 nM)
In short: as §1

[17] = system: PXR homodimer (NR concentration 270 nM)
In short: as §1

[18] = system: RARa:RXR (NR concentration 270 nM, RXRa partner concentration 90 nM)
In short: as §1

[19] = system: RARa homodimer (NR concentration 270 nM)
In short: as §1

[20] = system: RARb:RXRa (NR concentration 270 nM, RXRa partner concentration 90 nM)
In short: as §1

Row | Sequence | PBM binding z-score [1] | PBM binding z-score [2] | PBM binding z-score [3] | PBM binding z-score [4] | PBM binding z-score [5] | PBM binding z-score [6] | PBM binding z-score [7] | PBM binding z-score [8] | PBM binding z-score [9] | PBM binding z-score [10] | PBM binding z-score [11] | PBM binding z-score [12] | PBM binding z-score [13] | PBM binding z-score [14] | PBM binding z-score [15] | PBM binding z-score [16] | PBM binding z-score [17] | PBM binding z-score [18] | PBM binding z-score [19] | PBM binding z-score [20]
1 | GCTCGGAGGACAAGGACAGAGCTTTGTCCGTAGA | -0.454 | -0.825 | -0.708 | -0.936 | -1.44 | -0.604 | -0.644 | -0.934 | -1.21 | -1.04 | -0.897 | -0.505 | -1.52 | -0.297 | -0.588 | -0.527 | -0.912 | -0.421 | -1.45 | 0.929
2 | CCGACTGGGGCATAAGCTTACCATAAGCCAGCCC | -0.673 | -0.689 | -0.589 | -0.747 | -1.15 | -0.16 | 0.765 | 1.04 | -0.348 | 0.228 | 2.59 | 1.57 | -1.09 | -1.16 | -0.394 | -0.775 | -0.649 | -0.694 | -0.632 | -0.11
3 | CGAACTAGGTCATTGACACGACAGTGAATAGTAA | 5.16 | 3.65 | 0.689 | 2.48 | 0.158 | 4.67 | 7.57 | 6.21 | 3.95 | 5.54 | 7.93 | 8.44 | 3.78 | 3.06 | 2.25 | 1.33 | 0.767 | 2.2 | 0.177 | 3.52
4 | CCTAGCAGGCCAGGGTCCCTCAAGCATTTCGCTT | -0.373 | -0.567 | -0.782 | -0.712 | -1.31 | -0.381 | -0.884 | -0.699 | -1.41 | -0.959 | -0.423 | -0.501 | -1.5 | -1.43 | -0.522 | -0.483 | -0.449 | -0.227 | -0.786 | -0.0655
5 | AGTCACAGTTCATCTAGGTAACGTAAGATATGCT | 2.21 | 2.57 | 1.29 | 1.54 | 0.388 | 2.11 | 1.85 | 1.88 | 0.525 | 1.04 | 0.901 | 2.75 | 1.15 | 1.19 | 0.64 | 2.32 | 1.87 | 1.44 | 0.582 | 2.74
6 | CCAGACAGGTGAGAAGGTAATTCAGCCTCGATTA | -0.0604 | -0.00281 | 0.0932 | 0.0559 | -0.31 | 0.475 | 0.379 | 0.635 | -0.0755 | 0.116 | 1.14 | 0.682 | -0.0729 | -0.734 | 0.321 | -0.0378 | 0.107 | 0.349 | 0.94 | 0.555
7 | TGTCAAAGTTCAAAGGTATCGTAAGTATCCACAC | 6.52 | 6.21 | 4.75 | 3.88 | 1.73 | 5.28 | 7.79 | 7.23 | 4.93 | 6.44 | -0.2 | 3.95 | 0.81 | 1.08 | 2.53 | 5.14 | 4.92 | 4.95 | 1.12 | 4.91
8 | CATACAGGGTCAGCAAGGCCAGAGTAGGGACGGC | 4.73 | 3.36 | -0.0417 | 2.23 | -0.0671 | 4.51 | 3.47 | 3.27 | 0.536 | 2.04 | 1.19 | 2.54 | 0.587 | 0.984 | 1.18 | 2.66 | 0.241 | 3.24 | 0.341 | 4.25
9 | CGAACTAGGTCAGCCAGGACAGTGAATACATTGA | 1.87 | 0.875 | 0.291 | 0.649 | -0.648 | 3.55 | 6.1 | 5.28 | 2.28 | 4.35 | 7.76 | 7.73 | 1.49 | 0.655 | 1.34 | 0.744 | -0.0382 | 0.595 | 0.0532 | 3.45
10 | GCTAGTTGGTCAGTGAAAGGTCACACACCGGTCG | 3.55 | 4.39 | 4.49 | 3.7 | 0.467 | 4.43 | 4.64 | 5.57 | 3.93 | 5.67 | 1.21 | 2.97 | 0.254 | 0.307 | 3.99 | 5.13 | 1.02 | 5.89 | 1.88 | 4.27
11 | ATTCAAAGTTCACTAGGTAACGTAAGATTCAGCT | 4.73 | 5.45 | 4.42 | 3.08 | 1.71 | 4.44 | 5.64 | 5.28 | 2.03 | 4.25 | 2.64 | 4.4 | 1.68 | 2.19 | 2.66 | 3.71 | 3.03 | 2.9 | 2.06 | 4.61
12 | CCTACTGTGCCAAAGGTCATTGATTCCAATGCTC | 5.48 | 5.82 | 5.32 | 5.34 | 2.14 | 6.17 | 11.4 | 9.67 | 9.47 | 10.3 | 5.24 | 5.97 | 0.578 | 0.496 | 4.4 | 5.42 | 2.77 | 5.77 | 2.56 | 4.63
13 | CCACACAGGTGAGAAGGTAACTCAGCCTCGATTA | 0.187 | 0.0665 | 0.368 | 0.214 | -0.197 | 0.855 | 0.76 | 0.577 | -0.223 | 0.451 | 1.42 | 0.872 | -0.137 | -0.56 | 1.35 | 0.0866 | 0.0622 | 0.524 | 0.47 | 0.709
14 | ACAGAGAGGTGATGAAGGTAACTCAGGCTATCAT | 0.1 | -0.0398 | -0.296 | 0.23 | 0.0774 | 0.952 | 0.708 | 0.305 | 0.188 | 0.328 | 1.04 | 1.11 | 0.359 | -0.0267 | 0.505 | 0.0565 | 0.268 | 0.393 | 0.478 | 0.825
